The values below come from ChEMBL document CHEMBL1961873, “Compounds: GSK PKIS; Assays: Nanosyn kinase panel” (2012).

Assay [1] deals with Casein kinase I isoform gamma-2 (Homo sapiens) (UniProt P78368). Conditions: at 1 µM.
Assay [2] addresses Casein kinase I isoform gamma-3 (Homo sapiens) (UniProt Q9Y6M4). Particulars: at 0.1 µM.
Assay [3] has the same target. Particulars: at 1 µM.
Assay [4] addresses Cyclin-dependent kinase 1 (Homo sapiens) (UniProt P06493). Particulars: at 0.1 µM.
For assay [5] the target is unchanged. Particulars: at 1 µM.
Assay [6] addresses Cyclin-dependent kinase 2 (Homo sapiens) (UniProt P24941). Conditions: at 0.1 µM.
Assay [7] shares this target. Particulars: at 1 µM.
Assay [8] shares this target. Conditions: at 0.1 µM. The source holds these as a separate data set.
The target is the same in assay [9]. Particulars: at 1 µM. This is another data set of the same source.
The target in assay [10] is T1, CDK3/Cyclin E (Homo sapiens) (UniProt P24864+Q00526). Conditions: at 0.1 µM.
T1 sequence (P24864 whole entry, looked up): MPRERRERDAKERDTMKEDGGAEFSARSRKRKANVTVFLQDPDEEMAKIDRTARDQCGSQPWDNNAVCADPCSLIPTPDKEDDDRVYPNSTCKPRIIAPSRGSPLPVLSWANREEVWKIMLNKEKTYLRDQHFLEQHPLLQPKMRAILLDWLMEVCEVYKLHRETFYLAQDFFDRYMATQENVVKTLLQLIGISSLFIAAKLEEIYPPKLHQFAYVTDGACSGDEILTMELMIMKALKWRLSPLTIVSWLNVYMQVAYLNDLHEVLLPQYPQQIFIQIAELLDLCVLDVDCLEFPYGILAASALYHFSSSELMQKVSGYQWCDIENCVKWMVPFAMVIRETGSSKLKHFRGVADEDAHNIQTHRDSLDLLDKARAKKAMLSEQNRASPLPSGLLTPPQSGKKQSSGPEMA
T1 sequence (Q00526 whole entry, looked up): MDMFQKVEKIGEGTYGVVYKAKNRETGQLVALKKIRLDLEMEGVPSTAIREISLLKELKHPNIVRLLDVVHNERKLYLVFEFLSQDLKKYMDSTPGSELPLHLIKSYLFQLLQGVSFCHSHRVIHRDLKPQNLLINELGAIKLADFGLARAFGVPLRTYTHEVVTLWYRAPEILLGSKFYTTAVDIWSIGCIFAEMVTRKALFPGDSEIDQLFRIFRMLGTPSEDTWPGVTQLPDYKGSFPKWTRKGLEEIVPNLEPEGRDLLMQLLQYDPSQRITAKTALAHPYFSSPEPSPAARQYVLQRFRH
Assay [11] deals with T1, CDK3/Cyclin E (Homo sapiens). Conditions: at 1 µM.
Assay [12] concerns the target Cyclin-dependent kinase 4 (Homo sapiens) (UniProt P11802). Conditions: at 0.1 µM.
Assay [13] has the same target. Particulars: at 1 µM.
Assay [14] concerns the target Cyclin-dependent kinase 5 (Homo sapiens) (UniProt Q00535). Particulars: at 0.1 µM.
Assay [15] has the same target. Conditions: at 1 µM.
The target of assay [16] is Cyclin-dependent kinase 6 (Homo sapiens) (UniProt Q00534). Conditions: at 0.1 µM.
Cyclin-dependent kinase 6 (Homo sapiens), sequence (Q00534 whole entry): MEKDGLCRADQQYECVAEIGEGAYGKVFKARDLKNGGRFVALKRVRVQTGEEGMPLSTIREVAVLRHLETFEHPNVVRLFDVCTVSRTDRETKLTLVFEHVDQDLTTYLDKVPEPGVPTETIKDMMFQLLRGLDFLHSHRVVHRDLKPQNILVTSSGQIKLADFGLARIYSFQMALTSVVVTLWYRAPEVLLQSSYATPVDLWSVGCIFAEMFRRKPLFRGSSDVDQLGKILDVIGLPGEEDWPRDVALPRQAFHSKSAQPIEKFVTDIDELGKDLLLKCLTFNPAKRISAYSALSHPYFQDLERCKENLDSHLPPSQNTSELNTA
Assay [17] shares this target. Conditions: at 1 µM.
In assay [18] the target is Dual specificity protein kinase CLK2 (Homo sapiens) (UniProt P49760). Conditions: at 0.1 µM.
Dual specificity protein kinase CLK2 (Homo sapiens), sequence (P49760 whole entry, looked up): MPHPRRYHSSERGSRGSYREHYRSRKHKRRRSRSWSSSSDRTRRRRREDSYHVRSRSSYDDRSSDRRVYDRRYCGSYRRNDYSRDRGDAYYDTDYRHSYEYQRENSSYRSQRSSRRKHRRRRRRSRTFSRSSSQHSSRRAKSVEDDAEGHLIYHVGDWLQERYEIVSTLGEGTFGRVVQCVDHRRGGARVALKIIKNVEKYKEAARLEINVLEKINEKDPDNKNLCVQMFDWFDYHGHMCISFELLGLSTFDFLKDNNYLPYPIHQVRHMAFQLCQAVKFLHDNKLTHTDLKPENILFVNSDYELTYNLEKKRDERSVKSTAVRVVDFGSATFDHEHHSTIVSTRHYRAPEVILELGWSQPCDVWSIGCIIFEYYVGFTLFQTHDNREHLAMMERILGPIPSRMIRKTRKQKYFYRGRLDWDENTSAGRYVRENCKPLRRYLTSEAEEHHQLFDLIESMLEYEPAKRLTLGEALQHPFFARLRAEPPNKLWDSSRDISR
For assay [19] the target is unchanged. Particulars: at 1 µM.
The target in assay [20] is Dual specificity protein kinase CLK3 (Homo sapiens) (UniProt P49761). Particulars: at 0.1 µM.
Dual specificity protein kinase CLK3 (Homo sapiens), sequence (P49761 whole entry, looked up): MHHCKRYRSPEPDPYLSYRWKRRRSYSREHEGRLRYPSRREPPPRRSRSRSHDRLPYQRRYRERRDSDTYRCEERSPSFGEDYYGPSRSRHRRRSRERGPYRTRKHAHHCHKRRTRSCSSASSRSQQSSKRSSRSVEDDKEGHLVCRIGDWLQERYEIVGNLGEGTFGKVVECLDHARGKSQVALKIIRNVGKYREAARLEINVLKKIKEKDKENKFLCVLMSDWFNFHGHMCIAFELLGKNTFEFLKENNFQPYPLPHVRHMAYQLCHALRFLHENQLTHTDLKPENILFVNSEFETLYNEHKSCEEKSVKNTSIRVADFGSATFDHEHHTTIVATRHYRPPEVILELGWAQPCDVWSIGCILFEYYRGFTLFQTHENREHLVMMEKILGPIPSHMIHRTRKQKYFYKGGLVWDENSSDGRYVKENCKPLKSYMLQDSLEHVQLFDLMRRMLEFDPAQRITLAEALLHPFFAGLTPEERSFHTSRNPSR

Cyclin-dependent kinase 1 (Homo sapiens), sequence (P06493 whole entry, looked up): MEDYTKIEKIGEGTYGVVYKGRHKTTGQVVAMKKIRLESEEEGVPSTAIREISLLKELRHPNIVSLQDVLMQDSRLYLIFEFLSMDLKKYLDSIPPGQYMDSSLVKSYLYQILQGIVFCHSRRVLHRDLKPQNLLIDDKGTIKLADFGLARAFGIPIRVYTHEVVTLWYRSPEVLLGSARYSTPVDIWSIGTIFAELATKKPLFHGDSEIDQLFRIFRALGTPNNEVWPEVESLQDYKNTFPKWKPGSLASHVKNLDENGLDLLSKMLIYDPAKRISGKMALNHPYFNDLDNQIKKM
Casein kinase I isoform gamma-3 (Homo sapiens), sequence (Q9Y6M4 whole entry, looked up, canonical isoform): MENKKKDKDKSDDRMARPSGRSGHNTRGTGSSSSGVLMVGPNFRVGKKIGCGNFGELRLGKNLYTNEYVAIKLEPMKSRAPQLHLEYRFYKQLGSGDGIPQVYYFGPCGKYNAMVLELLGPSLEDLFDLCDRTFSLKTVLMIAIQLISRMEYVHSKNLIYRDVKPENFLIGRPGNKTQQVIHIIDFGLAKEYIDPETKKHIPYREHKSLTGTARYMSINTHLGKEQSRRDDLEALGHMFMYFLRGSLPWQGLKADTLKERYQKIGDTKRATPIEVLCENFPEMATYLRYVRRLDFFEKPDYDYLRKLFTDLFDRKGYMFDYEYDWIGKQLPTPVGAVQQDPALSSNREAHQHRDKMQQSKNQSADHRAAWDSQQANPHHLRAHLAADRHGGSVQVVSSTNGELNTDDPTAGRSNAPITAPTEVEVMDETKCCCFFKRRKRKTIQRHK
Cyclin-dependent kinase 5 (Homo sapiens), sequence (Q00535 whole entry, looked up): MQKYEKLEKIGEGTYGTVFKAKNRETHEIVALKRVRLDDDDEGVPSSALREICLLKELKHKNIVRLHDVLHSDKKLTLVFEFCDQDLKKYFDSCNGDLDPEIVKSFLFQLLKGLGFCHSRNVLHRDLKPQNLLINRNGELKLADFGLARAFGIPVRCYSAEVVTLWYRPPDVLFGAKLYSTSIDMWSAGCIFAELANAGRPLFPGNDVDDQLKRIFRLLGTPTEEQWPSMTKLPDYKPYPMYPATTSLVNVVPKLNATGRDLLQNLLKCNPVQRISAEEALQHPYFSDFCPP
Cyclin-dependent kinase 4 (Homo sapiens), sequence (P11802 whole entry): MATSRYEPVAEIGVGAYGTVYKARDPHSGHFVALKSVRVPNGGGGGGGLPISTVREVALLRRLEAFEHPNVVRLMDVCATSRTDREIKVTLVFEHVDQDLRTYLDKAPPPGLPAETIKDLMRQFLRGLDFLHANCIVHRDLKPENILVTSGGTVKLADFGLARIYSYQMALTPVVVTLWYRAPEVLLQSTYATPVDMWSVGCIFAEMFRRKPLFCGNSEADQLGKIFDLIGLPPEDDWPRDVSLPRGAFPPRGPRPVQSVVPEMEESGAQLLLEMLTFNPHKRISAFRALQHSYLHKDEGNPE
Casein kinase I isoform gamma-2 (Homo sapiens), sequence (P78368 whole entry, looked up, canonical isoform): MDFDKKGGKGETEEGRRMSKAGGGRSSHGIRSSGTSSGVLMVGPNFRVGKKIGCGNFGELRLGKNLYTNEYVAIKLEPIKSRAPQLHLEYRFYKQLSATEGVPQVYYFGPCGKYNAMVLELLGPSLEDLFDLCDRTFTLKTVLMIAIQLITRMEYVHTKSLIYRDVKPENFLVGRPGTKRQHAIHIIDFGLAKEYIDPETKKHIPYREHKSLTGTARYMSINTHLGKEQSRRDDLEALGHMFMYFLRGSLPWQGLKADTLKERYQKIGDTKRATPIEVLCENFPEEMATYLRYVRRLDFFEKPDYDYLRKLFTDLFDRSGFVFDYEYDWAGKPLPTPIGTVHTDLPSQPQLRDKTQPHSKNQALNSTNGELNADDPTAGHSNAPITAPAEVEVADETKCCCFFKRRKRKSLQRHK

By inhibition is commonly meant the drop in the measured response relative to a control, in per cent. `COc1cc2ncnc(Nc3ccc(C)c(O)c3)c2cc1OC`: the inhibition is 4.75% in assay [1]; 1.97% in assay [2]; 4.02% in assay [3]; 0.59% in assay [4]; 4.09% in [5]; 1.34% in assay [6]. For the same compound, the inhibition in [7] was 1.09%; in [8], 4.69%; in assay [9] it was 6.24%; in assay [10] it was 4.08%; in assay [11] it was -1.71%; in [12], 4.46%. The inhibition is 6.21% in assay [13]; 0.92% in assay [14]; 2.99% in assay [15]; -0.81% in assay [16]; 4.49% in assay [17]; 1.85% in assay [18]. Also, the values for the inhibition in assay [19] and in [20] were 0.29% and 1.39%, respectively.

In the case of `CCS(=O)(=O)c1ccc(OC)c(Nc2ncc(-c3cccc(OC)c3)o2)c1`, the inhibition in assay [1] was 3.73%; in assay [2], 3.1%; in assay [3] it was 5.62%; in assay [4] it was -0.89%; in assay [5], 2.51%; in assay [6], 1.38%. Moreover, the inhibition in [7] was 5.48%; in [8] it was 2.62%; in assay [9] it was 7.35%; in [10], 0.48%; in assay [11] it was 3.18%; in [12] it was 1.8%. In addition, the inhibition in assay [13] was found to be 3.35%; in [14], 0.02%; in [15], 1.71%; in [16], 3.87%; in [17], 5.07%; in [18], 34.8%. In addition, the inhibition in assay [19] turned out to be 86%; in [20], 2.36%.

`C[C@@H](Oc1cc(-n2cnc3ccc(OCC4CCN(C)CC4)cc32)sc1C(N)=O)c1ccccc1C(F)(F)F`: the inhibition was -3.37% in assay [1]; -1.08% in [2]; -3.59% in assay [3]; 2.12% in [4]; 3.02% in assay [5]; -0.78% in assay [6]. The inhibition in assay [7] was 2.52%; in assay [8] it was -0.93%; in [9], 0.83%; in assay [10], -1.54%; in assay [11], 0.6%; in [12], -1.73%. In addition, the inhibition is 1% in assay [13]; 0.01% in [14]; 3.08% in assay [15]; -3.79% in assay [16]; -1.66% in assay [17]; 1.74% in assay [18]. The inhibition is 9.73% in assay [19] and -0.19% in assay [20].

Regarding `COc1ccc(-c2nn3ncccc3c2-c2ccnc(Nc3cccc(C(F)(F)F)c3)n2)cc1`, the inhibition is 2.2% in assay [1]; 2.44% in assay [2]; 1.71% in assay [3]; 0.53% in [4]; 1.61% in assay [5]; 0.03% in assay [6]. The inhibition was 1.83% in assay [7]; 2.35% in assay [8]; 4.1% in [9]; 0.68% in [10]; -2.93% in assay [11]; 1.42% in assay [12]. The inhibition in [13] is 3.64%; in [14], 0.07%; in assay [15] it was 1.77%; in assay [16], -1.93%; in assay [17], -0.66%; in assay [18] it was 0.06%. Besides, the inhibition in assay [19] was -1.44%; in assay [20], -0.4%.

Regarding `COC(=O)c1ccc2c(c1)C(=Cc1cc(Br)c(O)c(Br)c1)C(=O)N2`, the inhibition in assay [1] was 6.12%; in [2], 3.75%; in assay [3], 5.04%; in [4], 1.54%; in assay [5], 2.24%; in [6], 8.07%. Further, the inhibition is 7.32% in assay [7]; 2.47% in assay [8]; 4.31% in assay [9]; -5.06% in assay [10]; -1.48% in [11]; 3.47% in assay [12]. In addition, the inhibition is 4.69% in assay [13]; 1.03% in [14]; 2.5% in assay [15]; -4.09% in assay [16]; -4.12% in assay [17]; 8.63% in [18]. Besides, the inhibition was 50.1% in assay [19] and 0.44% in assay [20].

As to `Cc1ccc2c(-c3ccnc(Nc4ccc5c(c4)OCCO5)n3)c(-c3ccc(C(F)(F)F)cc3)nn2n1`, the inhibition was 1.66% in assay [1]; 1.42% in assay [2]; 1.29% in [3]; 1.21% in [4]; 2.01% in [5]; -0.16% in [6]. Further, the inhibition in [7] is 2.09%; in [8], 0.31%; in assay [9], 1.68%; in assay [10], -0.58%; in assay [11], -3.94%; in assay [12], 0.65%. Moreover, the inhibition in [13] was 1.74%; in [14], 0.21%; in [15], 1.41%; in assay [16] it was -0.74%; in [17] it was -1.75%; in assay [18], 1.25%. Besides, the figures for the inhibition in assay [19] and in [20] were -0.4% and 1.41%, respectively.

`NS(=O)(=O)c1ccc(-c2cc3ccncc3cc2OCc2ccccc2)cc1`: the inhibition in assay [1] was 3.43%; in assay [2], 1.53%; in assay [3], 4.76%; in assay [4], -0.03%; in assay [5], 0.11%; in assay [6] it was 1.51%. Besides, the inhibition in [7] was 2.11%; in [8], 1.41%; in assay [9], 1.57%; in [10], 4.12%; in [11] it was -0.11%; in assay [12] it was 2.12%. For the same compound, the inhibition in [13] is 0.84%; in [14], -0.11%; in assay [15], -1.18%; in assay [16] it was 3.37%; in [17], 2.89%; in assay [18], 0.98%. In addition, the results for the inhibition in [19] and in assay [20] were 2.04% and 1.44%, respectively.

Turning to `Cc1ccc(C(=O)NC2CC2)cc1-c1ccc2[nH]ncc2c1`, the inhibition in assay [1] is -3.39%; in assay [2], -2.17%; in assay [3] it was -1.12%; in assay [4], 0.88%; in assay [5], 2.1%; in assay [6] it was 0.12%. Moreover, the inhibition in assay [7] is 4.69%; in [8] it was -1.68%; in assay [9], 0.18%; in assay [10], -2.07%; in assay [11], 0.41%; in assay [12] it was -0.45%. Further, the inhibition is 1.78% in assay [13]; 0.3% in [14]; 2.44% in assay [15]; -4.81% in assay [16]; -2.84% in [17]; -1% in assay [18]. Moreover, the values for the inhibition in [19] and in assay [20] were 0.36% and -0.51%, respectively.

Regarding `CC(C)c1ccc(Nc2nccc(-c3cnn4ncccc34)n2)cc1`, the inhibition in assay [1] amounted to 24.9%; in assay [2] it was 1.13%; in assay [3] it was 13.6%; in assay [4] it was 21.5%; in assay [5], 64%; in assay [6], 19.8%. Besides, the inhibition in [7] is 78.7%; in assay [8], 22.8%; in assay [9] it was 64.5%; in assay [10], 1.82%; in [11], 39%; in assay [12], 9.51%. In addition, the inhibition came to 39.5% in assay [13]; 12.7% in [14]; 51.4% in [15]; 3.4% in [16]; 19.4% in [17]; 14% in assay [18]. Besides, the inhibition was determined as 65.3% in [19] and 3.13% in [20].

Consider `CN1CCN(C(=O)c2ccc(NC(=O)Nc3ccc(N(C)c4ccnc(Nc5ccc(CS(C)(=O)=O)cc5)n4)cc3)cc2)CC1`, for which the inhibition in [1] was determined as 1.64%; in [2] it was 1.17%; in assay [3] it was 1.29%; in [4] it was 2.37%; in [5], 5.28%; in assay [6] it was 4.51%. Also, the inhibition in assay [7] was 10.8%; in assay [8] it was 0.96%; in assay [9], 5.93%; in assay [10] it was -1.55%; in assay [11], 2.12%; in assay [12], 2.05%. Besides, the inhibition in [13] is 5.68%; in [14] it was 1.54%; in assay [15] it was 8.48%; in assay [16] it was -6.28%; in assay [17] it was 3.8%; in assay [18], 0.17%. Further, the inhibition was determined as 3.57% in assay [19] and 0.18% in assay [20].

In the case of `O=C1Nc2ccc(-c3cccnc3)cc2C1=Cc1cc(Br)c(O)c(Br)c1`, the inhibition was 4.44% in assay [1]; 3.31% in assay [2]; 3.74% in assay [3]; -0.12% in assay [4]; 1.23% in assay [5]; 2.18% in [6]. For the same compound, the inhibition in assay [7] was 1.15%; in [8], 3.46%; in assay [9], 5.04%; in assay [10] it was 0.27%; in assay [11], 2.98%; in [12] it was 3.31%. The inhibition was found to be 3.8% in assay [13]; 1.01% in [14]; 1.79% in assay [15]; 5.85% in [16]; 6.68% in assay [17]; 32.2% in assay [18]. Besides, the inhibition in assay [19] amounted to 84.6%; in assay [20] it was 7.23%.

For the compound `COC(=O)Nc1nc2cc(Oc3ccc(NC(=O)Nc4cccc(Br)c4)cc3)ccc2[nH]1`, the inhibition is 1.6% in assay [1]; -0.42% in assay [2]; 1.82% in assay [3]; 1.34% in assay [4]; 2.26% in assay [5]; 3.2% in assay [6]. Besides, the inhibition in assay [7] was -0.87%; in [8], 1.48%; in assay [9], 2.15%; in assay [10], 2.04%; in assay [11] it was -4.35%; in [12], 2.4%. Moreover, the inhibition in assay [13] was 2.61%; in assay [14], 0.44%; in [15], 1.22%; in assay [16] it was -3.24%; in [17] it was 0.22%; in assay [18], 0.85%. The inhibition in [19] was 1.48%; in assay [20], 1.73%.

`CCn1c(-c2nonc2N)nc2ccc(F)cc21`: the inhibition in [1] stood at 5.68%; in [2] it was 5.66%; in [3], 3.59%; in assay [4], 0.74%; in assay [5], 1.27%; in [6] it was 1.3%. The inhibition was 7.59% in [7]; 3.91% in [8]; 5.8% in assay [9]; 3.47% in [10]; -3.51% in [11]; 1.9% in assay [12]. Further, the inhibition was 2.11% in assay [13]; 0.58% in assay [14]; 0.39% in assay [15]; 1.33% in assay [16]; 2.18% in assay [17]; 2.5% in [18]. In addition, the inhibition came out at 0.59% in assay [19] and 2.12% in assay [20].
